In PubChem BioAssay (NCI):
Compounds without any hit were thinned out: in the full panel of roughly 79,000, 15% have a hit. Cut-off read from the data, not from the text of the source: active = growth inhibition above about 70%; inactive = the rest.

What was measured:
[1] = NCI Yeast Anticancer Drug Screen. Data for the rad50 strain (AID 155);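 note: 0% = growth of vehicle-only cultures of the same strain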; settings: S. cerevisiae rad50 strain growth inhibition; at 50.0 µM; hits give high values
Procedure, shortened: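 Readout: growth inhibition relative to vehicle-treated cultures. Compound exposure was carried out in a genetically defined yeast strain deficient in DNA damage repair.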

[2] = NCI Yeast Anticancer Drug Screen. Data for the mec2-1 strain (AID 157); settings: S. cerevisiae mec2-1 strain, at 50.0 µM, hits give high values
Procedure, shortened: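 Yeast mec2-1 mutant treated with compound. Readout: growth inhibition vs vehicle controls.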

[3] = NCI Yeast Anticancer Drug Screen. Data for the sgs1 mgt1 strain (AID 161);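 note: 0% = growth of cultures given vehicle only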; settings: S. cerevisiae sgs1 mgt1 strain, at 50.0 µM, hits give high values
Procedure, shortened: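 Inhibition of yeast growth, normalised to vehicle-treated controls, is reported for a strain bearing genetic alterations in DNA damage repair.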

[4] = NCI Yeast Anticancer Drug Screen. Data for the cln2 rad14 strain (AID 165);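 note: 0% = growth equal to vehicle treated cultures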; settings: S. cerevisiae cln2 rad14 strain, at 50.0 µM, hits give high values
Procedure, shortened: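 cln2 rad14 yeast strain; compound exposure; growth inhibition read vs vehicle controls.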

[5] = NCI Yeast Anticancer Drug Screen. Data for the bub3 strain (AID 167); settings: S. cerevisiae bub3 mutant strain, at 50.0 µM, hits give high values
Procedure, shortened: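 Readout: yeast growth inhibition, expressed relative to vehicle-only wells. The test organism is a mutant strain from a panel with lesions in DNA repair or checkpoint genes.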

[6] = NCI Yeast Anticancer Drug Screen. Data for the mlh1 rad18 strain (AID 175); settings: S. cerevisiae mlh1 rad18 strain growth inhibition; at 50.0 µM; hits give high values
Procedure, shortened: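 Yeast w/ defined DNA-repair lesions; compound exposure; growth vs vehicle controls → % inhibition.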

Measured: growth inhibition

Oc1ccccc1/C=N\Sc1ccc(Br)cc1
inactive: [1] 23.9% | [2] 13.8% | [3] 22% | [4] 4.25% | [5] 3.95% | [6] 17%

O=C1Nc2n[nH]c(=S)n2NC12c1ccccc1-c1ccccc12
inactive: [1] -45.8% | [2] -14.2% | [3] -28.1% | [4] -19.9% | [5] -21.7% | [6] -63.2%

CN(C)C=NC1CC(C)(C)NC(C)(C)C1
inactive: [1] -18.2% | [2] 2.2% | [3] 3.1% | [4] -49.1% | [5] 13.2% | [6] -12.9%

O/N=C(\c1ccccc1)c1ccc2ncccc2c1
inactive: [1] 37% | [2] 41.2% | [3] 27.9% | [4] 2.8% | [5] 7.45% | [6] 23.3%

c1ccc(C(=NN(CCCCN(N=C(c2ccccc2)c2ccccc2)c2ccccc2)c2ccccc2)c2ccccc2)cc1
inactive: [1] 28.6% | [2] 21.4% | [3] -11.6% | [4] 6.4% | [5] 0.05% | [6] 19.9%

CCCCOC(=O)COc1ccc(OC)cc1
inactive: [1] -4.5% | [2] -22.1% | [3] -13.3% | [4] -34.6% | [5] 3.45% | [6] 6.2%

Cc1ccc2ccc(C)nc2c1
inactive: [1] 15.8% | [2] -23.7% | [3] -5.85% | [4] 7.15% | [5] 18.2% | [6] -22.9%

N#C/C(=C\c1ccccc1)C(=O)Nc1ccccc1
inactive: [1] 17.3% | [2] 3.5% | [3] -1.35% | [4] -4.15% | [5] -4.7% | [6] 22.6%

NC(=S)N/N=C(/CC(=O)c1ccc([N+](=O)[O-])cc1)C(=O)Nc1ncc([N+](=O)[O-])s1
inactive: [1] 51.9% | [2] 29% | [3] 30.1% | [4] 19.2% | [5] 53.2% | [6] 25.2%

O=C(O)C(CO)Nc1ccccc1 (stereo unspecified)
inactive: [1] 18.9% | [2] 10.4% | [3] 22.1% | [4] 12.9% | [5] -0.65% | [6] 21.7%

COc1ccc2c(CCNC(C)=O)c(C(C)=O)[nH]c2c1
inactive: [1] -9.65% | [2] -3.25% | [3] 12.4% | [4] 15.5% | [5] -12.3% | [6] 36.1%

CC1C(NNC(N)=O)Oc2cc3c(cc2C1c1ccccc1O)OCO3 (stereo unspecified)
inactive: [1] -5.7% | [2] -25.4% | [3] 11.8% | [4] 10.2% | [5] -11.1% | [6] -4.75%

COC(=O)Nn1cc(C(C(C)=O)C(C)=O)c(C(C)=O)c1C
inactive: [1] -6.9% | [2] -0.15% | [3] 7.9% | [4] -35.6% | [5] -0.05% | [6] 17.9%

CCN(CC)C(=O)c1ccc[n+](CCC(N)=O)c1
inactive: [1] -1.05% | [2] -17.8% | [3] -3% | [4] 14.8% | [5] -8.5% | [6] 6.6%

Cc1ncc2c[n+]([O-])ccn12
inactive: [1] 6.05% | [2] 10.9% | [3] -4% | [4] -1.25% | [5] 17.4% | [6] 7.8%

O=C(O)c1cccnc1C(=O)Nc1cccc2ccccc12
inactive: [1] 13.1% | [2] 13.4% | [3] 12.6% | [4] 0.9% | [5] 10.2% | [6] -16.6%

O=[N+]([O-])c1ccccc1N=Nc1c(O)[nH]c2c(Cl)cc(Cl)cc12
inactive: [1] -25.9% | [2] -35.6% | [3] -31.9% | [4] -16.2% | [5] -45.4% | [6] -47.4%

CCCNC(=O)Nc1ccc(OCC)cc1
inactive: [1] 0.1% | [2] -11.3% | [3] -14.8% | [4] -36.8% | [5] 2.2% | [6] 5.5%

CC(=O)N(C(C)=O)c1ccc2c3c(cccc13)CC2
inactive: [1] 0% | [2] -3.9% | [3] 2.6% | [4] -19.1% | [5] 8.1% | [6] -1.2%

O=C1NC(c2ccc(Cl)cc2)(c2ccc(Cl)cc2)C(=O)N1Cl
inactive: [1] -4.8% | [2] -1.6% | [3] 8.05% | [4] 16.9% | [5] 11.6% | [6] -16.4%

COc1ccc2c(c1)CCCN2c1ccc(N=C(N)N)cc1
inactive: [1] 2.95% | [2] -6.35% | [3] -1.75% | [4] -17.8% | [5] 27.9% | [6] 16.5%
